# Compound activity as filed in PubChem.
# Hits are enriched below; roughly 19% of the tested compounds scored in any of these assays.
# DT40 TDP1 CPT: DT40-hTDP1 cell growth loss with CPT; chicken DT40 Tdp1-/-;hTDP1 cells + 20 nM CPT, ATP luminescence, 48 h; Potency, µM (titrated, usually from 46.2 µM), for the others: at the highest dose activity change, negative = growth inhibition, most hits filed as inhibitors; 12% of 420,000 active; AID 686979; note: potency is the fitted concentration of half-maximal effect; nearly all actives have a fitted effect of over 55% in size
#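 Chicken DT40 Tdp1-/- cells stably complemented with human TDP1 were seeded at 400 cells/well in medium containing 20 nM camptothecin, exposed to pin-transferred compounds, and grown at 37 °C for at least 48 hr. Viability was read as ATP luminescence.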
# TDP1 cell noCPT: qHTS for Inhibitors of human tyrosyl-DNA phosphodiesterase 1 (TDP1): qHTS in cells in absence of CPT | DT40 Tdp1-/- hTDP1 cells, no CPT, ATP luminescence, 48 h | Potency, µM (doses to about 46.2 µM), inactives show top-dose activity change, negative = growth inhibition, actives largely listed as inhibitors | 15% of 420,000 active; note: potency is the fitted concentration of half-maximal effect; nearly all actives have a fitted effect of over 55% in size
#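 Chicken DT40 Tdp1-/- cells stably complemented with human TDP1 were seeded at 400 cells/well with DMSO in place of 20 nM camptothecin. After compound pinning, cells grew at least 48 hr at 37 °C; viability read by CellTiter-Glo luminescence.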
# HT1080-NT tox: kills 2HG-producing HT-1080-NT fibrosarcoma cells; Potency, µM (top dose mostly 46.1 µM), without a hit: at the top dose activity, negative = less viability, most hits filed as cytotoxic; AID 686970; 1.6% of 360,000 active; HT-1080-NT fibrosarcoma viability, CellTiter-Glo ATP luminescence, 48 h;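 note: NT is the 2HG producing partner of a matched IDH1 knockdown line; potency is the fitted concentration of half-maximal effect; 0% = DMSO-treated cells and -100% = media-only wells without cells; nearly all actives have a fitted effect of over 55% in size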
#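 Read-out is CellTiter-Glo luminescence after 10 minutes at room temperature, following 48 hours' compound treatment of HT-1080-NT cells (750 cells/well, RPMI, 5% FBS, 37 degrees C).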
# HT1080 IDH1KD tx: toxicity to HT-1080 IDH1 knockdown cells (counter line); 2% of 360,000 active; Potency, µM (series often up to 46.1 µM), for inactives: at the highest dose activity, negative = toxicity, hits mostly cytotoxic; HT-1080 IDH1 knockdown viability, ATP luminescence, 48 h; AID 686971;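 note: potency is the fitted concentration of half-maximal effect; 0% = DMSO wells and -100% = cell-free medium wells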
#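 % activity derives from luminescence (CellTiter-Glo), normalised to DMSO and no-cell wells. HT-1080-IDH1KD cells, 750/well, had 48 h compound exposure at 37 °C.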
# IL1B secr inh: inhibitors of inflammasome signaling (IL-1 beta secretion). 4.7% of 360,000 active. activity change, % at 57.5 µM. AID 743279. THP-1 LPS/ATP IL-1B secretion, AlphaLISA, 16 h; hits give low values; in the data active = activity change below about -50%; inconclusive = mostly about -30% to -49%
#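 THP-1 cells pretreated 1 hr with compounds (up to 57.5 uM final), then stimulated with LPS (250 ng/mL final) plus ATP (1.25 mM final); secreted IL-1B measured by AlphaLISA after 16 hr, decreased signal indicating inhibition.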
# uPA generation: cell surface uPA generation inhibition; cell surface uPA generation assay, qHTS; Potency, µM (titrated, usually from 38.3 µM), without a hit: at the highest dose activity change, negative = inhibition, actives largely listed as inhibitors; 0.31% of 330,000 active; active = well fitted inhibition curve with a large enough effect; inconclusive = small, poorly fitted or top-dose-only effect; inactive = no such curve, though single readings can be large or run the other way; tested in mouse RAW 264.7 cells; note: potency is the fitted concentration of half-maximal effect; nearly all actives have a fitted effect of over 55% in size
# Active calls of the source: *; i = inactive; ? = inconclusive; · = no result shown; ! = not confirmed by another sample; [ ] = another dose, or the depositor's remark. Unless noted, calls come from the whole dose curve; as a rule, active = well fitted curve in the direction sought with a large enough effect; inconclusive = small, poorly fitted or top-dose-only effect, or another doubt; inactive = no such curve, though single readings can be large; an effect the other way counts as inactive or inconclusive. Unless noted, % is set by controls: 0 for no effect and ±100 for the full control effect.
SMILES,DT40 TDP1 CPT,TDP1 cell noCPT,HT1080-NT tox,HT1080 IDH1KD tx,IL1B secr inh,uPA generation
Cc1cc(Br)c(NC(=O)CN2C(=O)NC3(CCOc4ccccc43)C2=O)c(Br)c1 (stereo not drawn),?,?,-4%,-10%,?,·
CCn1cc(C(=O)OCC(=O)c2cc(C)n(-c3cccc(C(F)(F)F)c3)c2C)c(=O)c2ccc(C)nc21,?,?,-3%,2%,-66*,2%
O=C(CSc1nnc2scc(-c3ccccc3)n12)Nc1ccc(Cl)cc1,-26%,?,·,·,·,·
CCN(CC)S(=O)(=O)c1cccc(C(=O)Nc2ccccc2C(=O)Nc2ccc(OC)cc2)c1,10µM*,10µM*,·,·,·,·
Cc1nc(CS(=O)(=O)c2ccccc2)cc(N2CCOCC2)n1,9.2µM*,9.2µM*,-4%,-5%,46,1%
COc1ccc(C(=O)N(C)Cc2ccc(C)o2)cc1OC1CCN(C(C)=O)CC1,?,17%,17%,0%,-9,-3%
COC(=O)[C@@H]1CCCN1C(=O)c1c(OC)cc(=O)n2c1CCN(Cc1cc(OC)ccc1F)CC2,-2%,-23%,·,·,·,·
CC(C)CN(C(=O)CCc1ccccc1Cl)c1c(N)n(Cc2ccccc2)c(=O)[nH]c1=O,-7%,-11%,6%,7%,-9,11%
COC(=O)c1sc(=S)n(-c2ccccc2OC)c1N,-7%,-12%,2%,0%,35,0%
COc1ccccc1NC(=O)c1ccccc1SC,0%,-8%,23%,22%,-15,6%
CC[C@@]1(c2ccccc2)NC(=O)N(C)C1=O,-71%,?,·,·,·,·
C=CCN1C(=O)C(CC(=O)NCC)SC1=Nc1ccccc1OC (stereo not drawn),1%,2%,3%,6%,12,7%
CC1(C(=O)NS(=O)(=O)c2ccc(C#N)cc2)CCN1C(=O)C1(c2ccccc2)CCCC1 (stereo not drawn),12µM*,13µM*,-11%,?,8,·
O=c1c2ccccc2sc2nc(C3CCCCC3)n(Cc3ccco3)c(=O)c12,?,-12%,14%,-26%,-1,·
CCOC(=O)C1CCCN(C(=O)c2cccc(Cl)c2)CC1 (stereo not drawn),-17%,-11%,8%,5%,3,·
COc1cc(Cl)c(C)cc1NC(=O)CSc1cc(=O)n(C)c2cc(Cl)ccc12,1%,-19%,·,·,·,·
COc1ccccc1NC(=O)COC(=O)c1cc2ccccc2cc1O,-22%,0%,-9%[9.24 µM],1%,24,4%
Cc1ccc2c(c1)c1c3n2CCCNC3CCC1 (stereo not drawn),?,?,?,?,-55*,·
Cc1ccc(CNC(=O)Cn2c(=O)n(-c3ccc(C)c(F)c3)c(=O)c3sc4ccccc4c32)cc1,3%,-9%,·,·,·,·
COc1ccc(NC(=O)Nc2ccc(F)cc2F)c(C)c1,?,?,4%,8%,-26,0%
COc1ccccc1NC(=O)Cn1c(=O)c(CNc2ccccc2)cc2cc(OC)c(OC)cc21,5.2µM*,6.5µM*,·,·,·,·
CCS(=O)(=O)c1ccc(O)c(NC(=O)Nc2ccc(C(C)(C)C)cc2)c1,2%,?,?,?,-88*,2%
CCOC(=O)c1ccc(N2CCN(c3cc(C)ccc3C)CC2)c(NC(=O)Nc2ccc(Cl)cc2)c1,4.6µM*,4.6µM*,·,·,·,·
CC(=O)Nc1ccc(NC(=O)c2c(C)nn(Cc3ccccc3)c2Cl)cc1,13µM*,1.2µM*,4%,22%,-6,3%
CCCCCCOc1ccc(C(=N)N(CCCC)CCCC)c2ccccc12,4.2µM*,2.7µM*,·,·,·,·
SMILES,DT40 TDP1 CPT,TDP1 cell noCPT,HT1080-NT tox,HT1080 IDH1KD tx,IL1B secr inh,uPA generation
COc1ccc(/C=C/c2nc3ccccc3n2C)cc1,9.2µM*,8.2µM*,5.2µM*,4.6µM*,-73*,-17%
Cn1c(=O)n(Cc2ccc(Cl)cc2)c(=O)c2c1nc1n2CCN1Cc1ccco1,?,15µM*,-10%,1%,-1,4%
CCOC(=O)/C(=N/Nc1ccc(OC)cc1)N1CCCc2ccccc21,-25%,?,-15%,-14%,-53*,13%
C[C@@H]1COC(=O)[C@@H](Cc2ccc(F)cc2)C/C=C\C[C@@H](CC(=O)N(CCO)Cc2ccccc2)C(=O)N1,?,?,3%,4%,1,-1%
O=c1oc2c(CN3CCN(CCO)CC3)c(O)ccc2cc1-c1ccccc1,-1%,1%,·,·,·,·
CCOC(=O)C[C@H]1c2ccccc2S(=O)(=O)N1Cc1ccc(Cl)cc1,11µM*,18µM*,0%,4%,14,-18%
COc1cccc(-c2cc(C(=O)NCc3ccccc3)no2)c1,3%,-16%,·,·,·,·
COc1ccc(CCNC(=O)C(=O)NCC(c2ccco2)S(=O)(=O)c2ccccc2)cc1OC (stereo not drawn),-28%,?,·,·,·,·
CCC1(C)Cc2ccccc2-c2nc(NCCCO)n(-c3ccccc3)c(=O)c21 (stereo not drawn),2.1µM*,4.1µM*,-1%,-11%,-6,-3%
OC[C@H]1O[C@@H](c2nc(-c3ccc(CN4CCOCC4)cc3)no2)[C@H](O)[C@@H](O)[C@H]1O,-14%,-9%,27%,18%,23,·
CN(C(=O)c1cccc(NC(=O)Cc2ccc([N+](=O)[O-])cc2)c1)C1CCCCC1,21µM*,15µM*,-21%,-17%,-26,?
CCc1nccn1CCC(=O)NC1CCCc2c1cnn2-c1ccc(F)cc1F (stereo not drawn),?,?,0%,-4%,34,12%
O=C(c1cc(C2CCCCN2C(=O)OCCF)on1)N1CCOCC1 (stereo not drawn),-24%,-7%,29%,13%,20,·
O=C(Nc1ccc(S(=O)(=O)Nc2cnc3ccccc3n2)cc1)c1ccc(Cl)c([N+](=O)[O-])c1,?,?,-12%,0%,-4,20%
COc1ccc(NC(=O)CN(C)C(=O)c2ccc(N3CCCCCC3)c([N+](=O)[O-])c2)cc1,?,?,7%,1%,-4,-7%
COc1cc(Br)c(CNc2cc(C)ccc2C)cc1OC,?,16µM*,-14%,-22%,23,?
CCCCn1c(N)c(N(CCOC)C(=O)c2ccc(COc3ccccc3)o2)c(=O)[nH]c1=O,0%,-6%,4%,1%,4,-7%
